# A selection: hits, their analogues and other compounds. The true share with any hit is near 11%.
# HCV inh: inhibitors of hepatitis C virus infection; Potency, µM (doses to about 41.8 µM), inactives show top-dose activity change, negative = inhibition, hits mostly inhibitors; 340,000 tested, 3.4% active; Huh7.5.1 HCVcc-Cre infection, luciferase reporter, 44 h; note: % is set by controls: 0 for no effect and ±100 for the full control effect
#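 A cell-based infection assay in which seeded cells (1,000 per well) receive test compound after 4 h, are inoculated with HCVcc-Cre at approximately 0.5 moi, and are incubated 44 h before luminescence detection.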
# VACV mCherry inh: vaccinia inhibition (mCherry reporter); Vaccinia virus mCherry reporter infection, fluorescence; Potency, µM (titrated, usually from 36.5 µM), for inactives: at the top dose activity change, negative = inhibition, most hits filed as inhibitors; 310,000 tested, 0.63% active; AID 720579; calls by dose curve; tested in A549 cells; note: % is set by controls: 0 for no effect and ±100 for the full control effect; nearly all actives have a fitted effect of over 35% in size
# NS1 inh: inhibitors of influenza NS1 protein function | AID 2326 | Potency, µM (highest dose often 46.1 µM), for the others: at the highest dose activity, positive = more growth | 270,000 tested, 0.4% active; calls by dose curve; note: actives are rising curves; nearly all actives have a fitted effect of over 50% in size
#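 A cell-based growth assay was used: compounds that relieve NS1-induced slow growth of budding yeast raise OD600. Assay medium was yeast nitrogen base with ammonium sulphate and -URA supplement, pH 6.0, with 2% galactose.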
# Vaccinia Venus: inhibitors of vaccinia virus (Venus reporter); AID 720580; 330,000 tested, 0.46% active; Vaccinia virus Venus reporter expression, fluorescence; Potency, µM (series often up to 36.5 µM), without a hit: top-dose activity change, negative = inhibition, hits mostly inhibitors; calls by dose curve; tested in A549 cells; note: % is set by controls: 0 for no effect and ±100 for the full control effect; nearly all actives have a fitted effect of over 30% in size
# Pf growth 96h: P. falciparum growth inhibition at 96 hours; P. falciparum luciferase reporter growth, 96 h; Potency, µM (series often up to 28.7 µM), for the others: at the top dose activity change, negative = inhibition, hits mostly inhibitors; 320,000 tested, 6.9% active; AID 504834; note: % is set by controls: 0 for no effect and ±100 for the full control effect
#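 P. falciparum expressing integrated firefly luciferase, in erythrocytes at 2% hematocrit, 0.05% parasitemia, incubated with compounds 96 h at 37 C, 5% CO2. Growth inhibition read as loss of luminescence; two-generation exposure targets delayed-death apicoplast inhibitors.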
# Pf growth 48h: inhibits P. falciparum growth in the first generation, 48 h; 310,000 tested, 5.9% active; P. falciparum luciferase growth in erythrocytes, 48 h; Potency, µM (highest dose often 28.7 µM), inactives show at the highest dose activity change, negative = inhibition, actives largely listed as inhibitors; AID 504832; note: % is set by controls: 0 for no effect and ±100 for the full control effect
#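 Luciferase-expressing parasites in RBCs, 2% Hct / 0.1% parasitemia final; RPMI 1640 + 0.5% Albumax; 37 C, 5% CO2, one generation; luminescence read-out, lower signal = inhibition.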
# * hit, by the source's call; i = inactive; u = inconclusive; x = not tested or not shown; [ ] = another dose, or the depositor's remark. Unless noted, calls come from the whole dose curve; as a rule, active = well fitted inhibition curve with a large enough effect; inconclusive = small, poorly fitted or top-dose-only effect, or another doubt; inactive = no such curve, though single readings can be large or run the other way. Potency is the fitted concentration of half-maximal effect.
SMILES,HCV inh,VACV mCherry inh,NS1 inh,Vaccinia Venus,Pf growth 96h,Pf growth 48h
O=C(CN1C(=O)NC2(CCCc3ccccc32)C1=O)NCc1ccco1 (configuration not stated),-7%,i,-8%,-24%,18%,10%
O=C(CSc1nc2ccccc2c(=O)[nH]1)Nc1ccc(S(=O)(=O)N2CCCC2)cc1,u,-25%,-8%,-14%,2.3µM*,-16%
O=C(NC(=S)Nc1ccc(NC(=O)c2cccs2)cc1)c1ccco1,u,-9%,15%,u,u,1.7µM*
COc1ccc(NC(=O)CN(C)C(=O)c2cccc(S(=O)(=O)N3CCN(Cc4ccccc4)CC3)c2)cc1,u,-3%,11%,-17%,-78%,-8%
CC(C)NC(=O)c1ccccc1NC(=O)/C=C/c1ccc([N+](=O)[O-])cc1,11µM*,x,-3%,x,0%,30%
O=C(NCCCN1CCCC1=O)c1cccc(S(=O)(=O)Nc2ccccc2Cl)c1,20%,x,x,x,u,2%
CCOc1ccc(C2c3[nH]c4ccccc4c3C[C@H]3C(=O)N(C4CCN(Cc5ccccc5)CC4)CC(=O)N23)cc1OC (some centres not stated),u,x,10%,x,u,4%[0.00184 µM]
Cc1ccc(CNC(=O)c2ccc(N3CCC4(CC3)CC(c3cccc(Br)c3)=NO4)c(NC(=O)c3ccc(Cl)c([N+](=O)[O-])c3)c2)cc1,1%,-12%,x,-7%,x,x
Cn1cc(S(=O)(=O)N2CCc3ccccc32)cc1C(=O)Nc1ccc(Cl)cc1,u,-21%,24%,u,33%,13µM*
CCc1nc2nc(C)cc(Nc3cc(Cl)ccc3OC)n2n1,x,2%,x,0%,x,x
Cc1cccc(CSCc2ccc(C(=O)NCCc3ccccc3)o2)c1,x,2%,x,-4%,x,x
OC1CCN(c2c3c(nc4cc(-c5ccc(Cl)cc5)nn24)CCC3)CC1,u,x,3%,-23%,49%,-20%
O=c1c2ccc(Cl)cc2nc2n1CC/C2=C\c1cccc(O)c1,-11%,u,-7%,-21%,u,13µM*
Cc1ccc2nc(SCC(=O)NCc3cccs3)c(C#N)cc2c1,1%,-4%,5%,1%,246%,64%
Cc1oc(-c2cccc(Cl)c2)nc1CN1CCCC(C(=O)NCCCN2CCOCC2)C1 (configuration not stated),u,-28%,-3%,-24%,67%,12µM*
CCOc1ccc(-c2ccc(/C=C3/C(=N)N4C=CSC4=NC3=O)o2)c([N+](=O)[O-])c1,11µM*,i,-3%,-3%,u,25%
CC(=O)NCCn1c(SCc2ccc(C)cc2)nc2ccccc2c1=O,-2%,x,1%,x,u,3%
Cc1cccc(NC2=C(NC(=O)c3ccccc3)C(=O)c3ccccc3C2=O)c1,u,-24%,-35%,-17%,u,0.47µM*
Cc1c(CCCN)c2ccccc2n1Cc1ccccc1,11µM*,u,1%,-26%,u,u
O=C(COc1ccccc1[N+](=O)[O-])NCC1(N2CCCCC2)CCCCC1,-4%,x,x,x,-5%,-15%
O=C(Cc1ccccc1)Oc1ccc([N+](=O)[O-])cc1,17%,-10%,13%,-9%,u,-19%
Cc1cccn2c(/C=N/OCc3ccc(F)cc3)c(-c3ccc(Cl)cc3)nc12,u,x,-6%,-29%,12µM*,u
COc1ccc(CCCC(=O)NCCc2ccccc2)cc1,-1%,x,-21%,x,0%,39%
CC1(C)Oc2ccc3ccc(=O)oc3c2/C(=C/NNC(N)=S)C1=O,3%,u,8%,-5%,24%,0.83µM*
OC(CNCC1CCCO1)Cn1c2ccc(Cl)cc2c2cc(Cl)ccc21 (configuration not stated),u,x,-125%,x,29%,0.37µM*
SMILES,HCV inh,VACV mCherry inh,NS1 inh,Vaccinia Venus,Pf growth 96h,Pf growth 48h
CC(C)OCc1cc(CN2CCN(c3ccccc3)CC2)c(O)c2ncccc12,x,11µM*,x,u,x,x
CN=C(Nc1ccc(Br)cc1)SC1CC(=O)N(c2ccc(OC)cc2)C1=O (configuration not stated),8%,i,0%,-19%,4%,u
O=C(NCc1n[nH]c(=S)n1-c1ccc(Br)cc1)c1ccc(S(=O)(=O)N2CCOCC2)cc1,12%,i,x,6%,u,41%
C[C@H](CO)N1C[C@H](C)[C@@H](CN(C)Cc2ccc(Oc3ccccc3)cc2)Oc2ccc(NC(=O)Cn3cnnn3)cc2C1=O,32%,-11%,x,-7%,x,x
COc1ccc(-c2cc(C#N)nc(Cl)n2)cc1,u,u,-50%,u,0%,-10%
O=C(Nc1ccc2c(c1)CN(Cc1ccccc1O)CC2)C1CCCO1 (configuration not stated),-26%,x,-17%,x,3.3µM*,u
CC1CN(c2nc3ccccc3nc2C(C#N)C(=O)OC2CCCCC2)CC(C)O1 (configuration not stated),7%,x,-156%,x,u,2.1µM*
C=CCN1C=C/C(=C\C=C(C#N)C#N)c2ccccc21,10µM*,i,6%,i,u,u
CCOC(=O)c1sc2nc(NC(=O)C(C)(C)C)sc2c1C,-22%,-5%,18%,-17%,-91%,x
COc1cc(/C=C/c2cccc[n+]2C)ccc1OCC(=O)Nc1ccccc1C,6%,-14%,-26%,3%,-21%,u
CCCn1c(=O)c2sccc2n2c(CCCC(=O)Nc3ccc(Oc4ccccc4)cc3)nnc12,x,-19%,x,-9%,x,x
O=C(Nc1ccc(Nc2ccncc2)cc1)c1ccc(Nc2ccnc3ccc([N+](=O)[O-])cc23)cc1,15%,-3%,5%,-8%,0.093µM*,0.093µM*
CC(=O)c1sc(NC(=O)C2(F)C(F)(F)C(F)(F)C(F)(F)C(F)(F)C2(F)F)nc1C,10µM*,u,-121%,u,-20%,8.3µM*
Cc1cccc(-c2noc(-c3ccccc3C(=O)NCC3CCCO3)n2)c1 (configuration not stated),-21%,x,-55%,-9%,4%,76%
C=CC[n+]1c(-c2ccc(OCC)cc2)csc1NNC(=O)Nc1ccccc1,7.1µM*,-19%,9%,u,u,x
O=c1c2cc(F)ccc2sn1-c1ccccc1,u,-22%,x,-28%,5.2µM*,4.1µM*
CCCC[C@H]1COCCS(=O)(=O)N1Cc1ccc(C)cc1,-18%,u,-16%,2.2µM*,11%,-14%
Fc1ccc(CN2CC[C@H]3C=CCc4cccc(c43)C2)cc1,7%,i,x,-16%,u,10µM*
Cc1cccc(S(=O)(=O)C(C#N)c2nc3ccccc3nc2N2CC(C)OC(C)C2)c1 (configuration not stated),-7%,-22%,-16%,-8%,25%,u
Cn1c(=O)c2c(nc(NCc3ccco3)n2C/C=C/c2ccccc2)n(C)c1=O,2.5µM*,x,-35%,u,9.3µM*,8.3µM*
COc1ccccc1NC(=O)Nc1nc(CC(=O)NCc2ccccn2)cs1,u,i,x,-9%,12%,-2%
CC(=O)c1cc(CC=C(C)C)c(O)cc1O,-11%,-10%,-75%,-28%,86%,35%

# High-throughput results as filed in PubChem BioAssay.
